The entries come from a sample that favours hits as a whole.
Pf Dd2 inh – blocks in vitro growth of P. falciparum Dd2. hit rate 4.3% among 120,000. P. falciparum Dd2 growth, SYBR Green, 72 h. Potency, µM (doses to about 28.9 µM), inactives show at the highest dose activity, negative = inhibition, usual class: inhibitors. AID 1347417; active means well fitted inhibition curve with a large enough effect;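 further: plate controls were DMSO vehicle for no effect and reference drug for full effect; nearly all actives have a fitted effect of over 65% in size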
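Infected erythrocytes (Dd2, 0.3% parasitemia, 2.5% hematocrit final) are added to compound in RPMI-1640/Albumax II medium, grown 72 h at 37C in low oxygen, then lysed with saponin/Triton-X containing SYBR Green and read by fluorescence.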
* = called active by the depositor; i = inactive; [ ] = another dose, or the depositor's remark. Potency means the concentration at half of the fitted maximal effect.

SMILES | Pf Dd2 inh
CC1=C[C@@H](CNC(=O)c2cnccn2)[C@H](C(C)C)C[C@H]1Cc1nc2ccc(C)cc2[nH]1 | -6.4%[44.1 µM]
COc1cccc(CNC(=O)Cn2c(=O)oc3cc(S(=O)(=O)N4CCC(C)CC4)ccc32)c1 | -4.7%
Cc1ncsc1CN1CCCCCCNC(=O)[C@@H]2CCC[C@@H]21 | -1.7%
O=C(c1cccnc1)N1CCC(c2nc(C3CCOCC3)no2)C1 (stereo unspecified) | 34.5%
Cc1cccc(OC[C@H]2C[C@@H](NCc3ccc(C)o3)[C@H](O)[C@@H]2O)n1 | i
Cc1ccccc1NC(=O)COc1ccc(-c2nnc3n2CCCC3)cc1 | 11.2µM*
CCOc1ccccc1C1NC(=O)N(CC(=O)N2CCN(c3ccc(F)cc3)CC2)C2=C1C(=O)OC2 (stereo unspecified) | -24.2%
CC(C)CCC1=NC2(CCN(C(=O)CCN3CCCCC3=O)CC2)C(=O)N1 | -12.2%
COc1cccc(CC(=O)N2CCC3(CC2)OC(=O)N(Cc2ncccn2)C3(C)c2ccccc2)c1 (stereo unspecified) | -4.3%
O=C(NCC(c1cccnc1)N1CCN(c2ccccc2F)CC1)C(=O)Nc1ccc(F)cc1F (stereo unspecified) | 3.16µM*
CC(C)CCN(C)Cc1ccc(F)cc1 | i
COc1ccc(Cn2c3c(c(=O)n2Cc2ccccc2)CCN(Cc2cccnc2)C3)cc1 | -3.9%
Cc1[nH]cnc1CN1CCN(C2CCCC2)CC(C(=O)O)C1 (stereo unspecified) | -8.5%
COCc1nc(C2CC(N)C2)cc(N2CC(c3nccs3)C2)n1 (stereo unspecified) | -5.6%
Cc1noc(C)c1S(=O)(=O)N1CCC(N2CCOC2=O)CC1 | 21.7%
O=C1NCCCCCN(C(=O)COc2ccccc2)[C@H]2CCC[C@@H]12 | i
COc1ccc2c(c1)OCC(CNC(=O)CN1CCOCC1)C2 (stereo unspecified) | -6.0%
O=C(C1CCCCC1)N1CC[C@H](c2nc3ccccc3s2)C1 | -25.5%[44.1 µM]
CC1=C[C@@H](CNC(=O)CC(C)(C)CC(=O)O)[C@H](C(C)C)C[C@H]1Cc1nc2ccccc2[nH]1 | -18.6%
CCCCN1C[C@@H](CO)[C@H](c2nc(CCOC)no2)C1 | -14.3%
COC(=O)CNC(=O)c1cc(-c2ccc(Cl)cc2Cl)c2cnn(C)c2n1 | 19.3%
COc1cc(NC(=O)C2CCN(C(=O)c3ncn4c3COC(c3ccccc3)C4)CC2)cc(OC)c1 (stereo unspecified) | -15.0%
Cc1ccc(C2=NC3(CCN(C(=O)c4cccc(N(C)C)c4)CC3)ON2)cc1 | -8.0%
Cc1ccc(CNC(=O)CCC[C@@H]2[C@H]3CCCN4CCC[C@@H](CN2Cc2ccccc2)[C@@H]34)o1 | 3.55µM*
COc1ccc(NC(=O)Nc2ccc(C)n(CC(=O)Nc3ccc(C)c(C)c3)c2=O)cc1 | -24.1%
SMILES | Pf Dd2 inh
O=C1CC(c2ccccc2)N(C(=O)c2ccsc2)CCCCCN1 (stereo unspecified) | -6.0%
COc1cccc(CN2CCC3(C2)C(=O)N(C)C(=O)N3C)c1 (stereo unspecified) | 20.2%
COc1cccc(CNC(=O)[C@@H]2C[C@@H](O)CN2C2CCN(C(=O)c3cccs3)CC2)c1 | 8.91µM*
COc1ccc(C(=O)c2c(N)c(-c3nc(-c4ccc5c(c4)OCO5)cs3)c3ccccn23)cc1 | 15.9%
CC(=O)c1ccc(NC(=O)N[C@@H]2C=C(C(=O)NCCC(N)=O)C[C@@H](O)[C@@H]2O)cc1 | -23.8%[44.1 µM]
Cn1nccc1C(=O)N1CCCN(S(=O)(=O)c2ccccc2)CCC(=O)NCC1 | 5.6%
O=C(c1cscn1)N1CC[C@@H]2[C@@H](CCC(=O)N2CCc2ccccn2)C1 | -19.2%
O=C(Nc1ccc2c(c1)OCCO2)C1CN(S(=O)(=O)C2CC2)CC12CCCCC2 (stereo unspecified) | 3.16µM*
CC(C)n1cc(CN2CC[C@@H](c3ccc4ccccc4c3)[C@H](O)C2)cn1 | 10µM*
O=C(c1ccccc1)N1Cc2ccccc2CC2(CCN(CC3CCNC3)C2)C1 (stereo unspecified) | 2.7%
Cc1ccc(CCNC(=O)C2CC(=O)N(CCc3ccccc3)C2)cc1 (stereo unspecified) | 5.1%
O=C(Nc1ccc(F)cc1F)N1CCC(OC2CCN(Cc3ccccc3)CC2)CC1 | i
CC(C)NC(=O)c1cnc2c(c1)N(C(=O)Cc1ccc(C(C)C)cc1)CCC2 | i
COc1cccc(C(=O)N2CCCC(c3nn[nH]n3)C2)c1 (stereo unspecified) | 40.2%
CN(c1ncccc1CNC(=O)CN1CCCC1=O)C1CCCCC1 | -4.3%
O=C(C1CCOCC1)N1CCCC(CCc2ccccc2C(F)(F)F)C1 (stereo unspecified) | -10.5%
Cc1ccc(CN2CC(Oc3ccccc3C(=O)N3CCOCC3)C2)cc1C | 2.82µM*
CN(C)C(=O)N1CCC(c2nc(C3CCOC3)no2)CC1 (stereo unspecified) | 8.2%
COc1ccc(Cn2c(C(=O)O)c(CNCc3ccc(SC)cc3)c3ccc(OC)cc32)cc1 | 7.94µM*
Cc1cc(C)nc(CNC2CCN(c3nc(C)nc4sccc34)CC2)n1 | -8.2%
COc1ccc(-c2nc(C3CC3)nc3c2CCN(Cc2ccsc2)CC3)cc1 | 10µM*
Cc1ccc2nc(C3CCN(CC4CCCC4)CC3)[nH]c(=O)c2c1 | 11.5%[44.1 µM]
O=C(c1ccccc1Cl)N1CCC(c2nn(Cc3ccccc3)c(=O)[nH]2)CC1 | -4.0%
O=C(COc1ccc(F)cc1)N1CCC2(CC1)CN(C1CCC1)CC2CO (stereo unspecified) | i
Cc1cnn(CCC(=O)N2C[C@@H](CO)[C@H](c3nc(C4CC4)no3)C2)c1 | i
SMILES | Pf Dd2 inh
COC1CN(c2ccc(C)cc2)C12CCN(C(=O)c1sc(C)nc1C)CC2 (stereo unspecified) | -14.8%
O=C(Nc1ccc2c(N3CCCCC3)ncnc2c1)c1ccc(F)c(F)c1 | 2µM*
O=C(c1ccc(NCc2ccncc2)cc1)N1CCCC2(CCNCC2)CC1 | -13.3%
CN1CCCC(c2n[nH]c(=O)n2-c2ccc3c(c2)OCO3)C1 (stereo unspecified) | -6.2%
Cc1cc(C)cc(NC(=O)c2nnn(Cc3cccc(Br)c3)c2N)c1 | i
O=C(NCCN1CCCC1)c1c(OCC2CC2)cc(=O)n2c1CCOCC2 | 12.7%
CN1C(=O)c2cncnc2OCC1CNC(=O)Cc1cccc(Cl)c1 (stereo unspecified) | -18.2%[44.1 µM]
COc1cccc(C(=O)N2CCC(N3C[C@H](O)C[C@H]3C(=O)N3CCN(c4ncccn4)CC3)CC2)c1 | -4.1%
CCCS(=O)(=O)N1CCCC(C(=O)NCc2ccccc2)CCNC(=O)CC1 (stereo unspecified) | 26.0%
CC(C)NC(=O)C1CCN(C(=O)c2cc3sccc3n2Cc2ccc(Cl)cc2)CC1 | 11.2µM*
COc1ccc(-c2c(C)c3ccc(O)c(CN4CCOCC4)c3oc2=O)cc1 | 8.91µM*
Cc1ccc2c(c1)N(CCC(=O)NCc1ccccc1Cl)C(=O)CO2 | 46.4%
COCCc1nncn1C1CCN(S(=O)(=O)c2ccc(F)cc2)CC1 | 13.4%
COc1ccc(NC(=O)Cn2c(=O)n(Cc3nc(C)no3)c(=O)c3cc4c(cc32)OCO4)cc1OC | -7.8%

Screening data as filed in PubChem.
